Hits are enriched below; roughly 1.9% of the tested compounds scored in any of these assays.
SDO1 yeast rescue: sdo1-depleted yeast growth rescue; S. cerevisiae sdo1-depleted JHY4D growth rescue, OD600 30 h; hits give high values; pdr5 snq2 efflux-pump mutant strain; z-score at 10 µM; actives 0.21% (n = 140,000); AID 817;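 active = z-score above 3 at both the 24 hr and the 30 hr optical density reads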;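 note: z-score against mean and SD of all compound wells on the same plate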
sEH activator: activators of human soluble epoxide hydrolase; P34913; purified human sEH enzymatic activity, activator screen; activation, % at 2 µM; actives 0.04% (n = 91,000); in the data active = activation above about 37%
Target sequence (P34913 whole entry, looked up): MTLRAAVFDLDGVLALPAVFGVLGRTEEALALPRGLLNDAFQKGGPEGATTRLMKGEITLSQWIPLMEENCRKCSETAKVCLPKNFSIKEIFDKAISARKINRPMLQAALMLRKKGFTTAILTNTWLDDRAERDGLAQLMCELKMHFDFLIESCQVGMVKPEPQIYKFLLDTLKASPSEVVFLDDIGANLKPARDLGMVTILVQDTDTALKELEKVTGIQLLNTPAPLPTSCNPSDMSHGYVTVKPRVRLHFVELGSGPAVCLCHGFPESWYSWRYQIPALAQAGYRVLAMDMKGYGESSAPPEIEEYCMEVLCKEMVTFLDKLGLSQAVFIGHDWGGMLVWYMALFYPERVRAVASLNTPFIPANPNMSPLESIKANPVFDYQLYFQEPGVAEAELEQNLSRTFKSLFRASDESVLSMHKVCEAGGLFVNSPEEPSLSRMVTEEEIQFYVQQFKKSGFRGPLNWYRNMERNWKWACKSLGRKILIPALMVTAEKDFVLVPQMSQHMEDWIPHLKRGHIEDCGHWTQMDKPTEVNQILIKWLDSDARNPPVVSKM
sEH inhibitor: blocks human soluble epoxide hydrolase activity | recombinant human sEH enzymatic activity assay | inhibition, % at 2 µM | actives 0.34% (n = 91,000); in the data active = inhibition above about 80%
Measles CPE: protection of cells from measles virus; actives 1.5% (n = 140,000); protection (pct of control), % at 4 µM; AID 841; Measles virus-infected cells, CPE protection, absorbance; in the data active = protection mostly above about 24%, no sharp cut-off; inactive = mostly below about 26%
Starred values were filed as active, the others as inactive; . = no result given.

SMILES | SDO1 yeast rescue | sEH activator | sEH inhibitor | Measles CPE
Cc1cc2oc(C(=O)Nc3ccc(S(=O)(=O)N4CCCC(C)C4)cc3)cc(=O)c2cc1Cl (configuration not stated) | -0.69 | . | . | 7
COc1ccc(-n2c(SCC(=O)Nc3ccccc3)nnc2-c2ccoc2C)cc1 | -1.3 | 8 | -7 | 11
Cc1ccc(C)c(S(=O)(=O)N2C(=S)NC(=O)C2CC(C)C)c1 (configuration not stated) | -0.27 | 6 | -4 | 41*
CC(C)(C)N=C1SCC(C)(/C=N/O)S1 (configuration not stated) | 0.11 | -6 | 8 | 55*
COc1cc(/C=N\NC(=O)CNC(=O)C2COc3ccccc3O2)ccc1O (configuration not stated) | 1.3 | . | . | 30*
CCOc1ccc(Nc2cc(C)nc(-n3nc(C)cc3C)n2)cc1 | -1.2 | -6 | 7 | 43*
O=C(c1ccc([N+](=O)[O-])cc1)N1CCSC1c1ccccc1 (configuration not stated) | 1.4 | . | . | 24*
COc1ccccc1CNC(=O)c1c(N)n(CCCN2CCOCC2)c2nc3ccccc3nc12 | -2.8 | 117* | -108 | 3
CCOc1ccc2nc(NC(=O)CSc3nc4c(c(=O)n(C)c(=O)n4C)n3C(C)C)sc2c1 | -1.1 | . | . | 2
O=C(OCc1nc2ccccc2s1)c1cccc(S(=O)(=O)N2CCOCC2)c1 | -0.86 | 9 | -9 | 2
COc1ccc(-n2nc(C(=O)NCc3ccco3)c3ccccc3c2=O)cc1 | -0.49 | 5 | -2 | 6
CS(=O)(=O)NCC(c1ccco1)N1CCN(c2ccc(F)cc2)CC1 (configuration not stated) | 0.26 | . | . | 63*
Cc1cc(C)cc(OCc2nnc(SCC(=O)c3ccc(Br)cc3)o2)c1 | 0.04 | 5 | 0 | 5
CCCC(=O)N1CCN(c2ccc(NC(=O)c3cc4ccccc4o3)cc2)CC1 | -0.51 | 7 | -3 | 60*
COc1ccc(NC(=O)c2cc(S(=O)(=O)N(Cc3ccccc3)c3ccccc3)ccc2Cl)cn1 | -0.03 | . | . | 39*
O=C(Nc1cccc2cccnc12)C1CCCC1 | 0.81 | . | . | 29*
COc1ccc(OC)c2c(C)cc(N3CCN(C(=O)c4ccc(Cl)cc4)CC3)nc12 | -1.9 | 16 | -20 | 56*
Cc1ccc(-c2nc3sc4c(N)ncnc4c3c3c2CCCC3)cc1 | -0.81 | 20 | -20 | 25*
Cc1cc(C(=O)COc2ccccc2Cl)c(C)n1-c1ccc2c(c1)OCO2 | 0.39 | . | . | 33*
O=C(Cc1c(F)cccc1Cl)NCCCn1ccnc1 | 0.86 | -10 | 11 | 45*
N#CC1=C(N)C(C#N)(C#N)C(c2cccnc2)C2CC(c3ccccc3)CC=C12 (configuration not stated) | -2 | 4 | -4 | 9
CS(=O)(=O)N(Cc1ccccc1)c1ccc(C(=O)NCc2ccccc2)cc1 | 0.74 | -4 | 6 | 44*
COC(=O)c1cn(NC(=O)c2ccc(F)cc2)c(=O)c2ccccc12 | -0.26 | -12 | 14 | 44*
CCOC(=O)N1CCC(N2C(=O)c3ccccc3C2Nc2ccc(C)cc2)CC1 (configuration not stated) | -1.2 | 0 | -1 | 36*
COC(=O)CN1C(c2ccc(Cl)cc2)=Nc2ccc(Cl)cc2C1c1ccccc1 (configuration not stated) | -1.7 | . | . | 17
SMILES | SDO1 yeast rescue | sEH activator | sEH inhibitor | Measles CPE
FC(F)(F)c1cccc(N2CCc3cn[nH]c32)c1 | -0.94 | 6 | -6 | 39*
CC(Cc1cccs1)NC(=O)Nc1ccccc1 (configuration not stated) | 0.69 | -58 | 58 | 9
CCn1c(SCC(=O)NCc2cccs2)nnc1-c1ccco1 | 1.5 | . | . | 26*
CC(CCc1ccccc1)NC(=O)CSc1nnnn1C (configuration not stated) | -0.77 | -3 | 4 | 2
Nc1c(C(=O)NCc2ccc3c(c2)OCO3)c2nc3ccccc3nc2n1CCCN1CCOCC1 | -2.3 | . | . | 10
COc1ccc(-n2c(N)c(C(=O)NCc3ccco3)sc2=S)cc1 | 1.6 | -2 | 6 | 4
CN(C)C(=O)CSc1nnc(C23CC4CC(CC(C4)C2)C3)o1 | 0.28 | -2 | 3 | 27
Cc1cc(C(=O)OCC(=O)Nc2ccc(F)cc2F)c(C)o1 | -0.57 | -21 | 22 | 37*
O=C(NCC(=O)N(c1ccc2c(c1)OCO2)C(C(=O)NC1CCCC1)c1cccs1)c1ccco1 (configuration not stated) | 0.92 | -5 | 5 | 66*
CC(C)(C)NC(=O)NC(=O)COC(=O)c1ccc(OC(F)(F)F)cc1 | -0.35 | . | . | 7
O=[N+]([O-])c1ccc(N2CCN(CCOc3nonc3-c3ccccc3)CC2)c(Cl)c1 | -1.4 | -1 | 4 | 38*
O=C(O)C(Cc1ccccc1)N1Cc2ccccc2C1=O (configuration not stated) | -0.59 | -7 | 6 | 6
CCOC(=O)c1sc(NC(=O)CSc2nc3ccccc3s2)c(C(=O)OCC)c1C | -0.77 | . | . | 40*
CC(C)C(c1nnnn1C1CCCC1)N1CCc2ccccc21 (configuration not stated) | -0.89 | -4 | 5 | 2
Clc1ccc(Oc2nc(N3CCOCC3)nc(N3CCOCC3)n2)cc1 | -0.96 | 6 | -4 | 34*
O=C(CSc1nnc(-c2ccc(F)cc2)c2ccccc12)Nc1c(F)cccc1F | -1 | . | . | 37*
CN1CCC(=NNC(=O)C(=O)NC2CCCC2)CC1 | 0.38 | -7 | 5 | 56*
C=CCn1c(SCC(N)=O)nnc1-c1cccc(Br)c1 | 0.18 | -1 | 0 | 35*
COC(=O)c1ccc(N2C(=O)CC(N(C)CCc3ccc(OC)c(OC)c3)C2=O)cc1 (configuration not stated) | -0.05 | -14 | 14 | 138*
O=C(CSc1nc2ccccc2s1)Nc1ccc2c(c1)oc1ccccc12 | 0.25 | . | . | 26*
CSc1nc(=NC(C)=O)ss1 | 0.61 | -7 | 3 | 21
CCOC(=O)Cn1nc(-c2ccccc2)ccc1=O | -0.25 | 10 | -11 | 38
O=C(COc1ccc([N+](=O)[O-])cc1)N/N=C/c1ccccn1 | -0.58 | 10 | -8 | 24
Nc1ncnc2c1ncn2[C@H]1C[C@H](O)[C@@H](CO)O1 | 0.35 | . | . | 4
COc1cccc(C2CC(c3ccc(C)cc3)n3nc(N)nc3N2)c1 (configuration not stated) | 1.1 | . | . | 9
SMILES | SDO1 yeast rescue | sEH activator | sEH inhibitor | Measles CPE
COc1cc(OC)c2c(OC)cccc2n1 | -0.18 | . | . | 92*
CCOc1ccc2[nH]c(=O)c(CN(CC3CCCN3CC)C(=O)NCc3ccccc3)cc2c1 (configuration not stated) | 1.1 | . | . | 25*
COC(=O)c1ccccc1NC(=O)/C=C/C(=O)O | 1.5 | . | . | 34
CCn1c(SCC(=O)N2CCCC2)nc2c(c1=O)SC(C)C2 (configuration not stated) | 0.28 | . | . | -1
O=C(NNC(=O)C1CC1)c1ccc(-c2ccccc2)cc1 | 0.16 | -2 | 4 | 20
O=C(Nc1ncccn1)C1CCCN1S(=O)(=O)c1ccc(Cl)c(Cl)c1 (configuration not stated) | 0.81 | 1 | -6 | 45*
Cc1cccn2cc(-c3ccc(S(=O)(=O)N4CCOCC4)cc3)nc12 | -0.42 | . | . | 4
COc1ccc(NC(=O)C(c2cc3c(cc2[N+](=O)[O-])OCO3)N(C)Cc2ccccc2)cc1 (configuration not stated) | -0.96 | . | . | 3
CC(=C\C(=O)O)/C(=C/c1ccccc1)C(=O)O | 0.86 | 21 | -23 | 25*
CCOc1ccccc1NC(=O)CSc1ncnc2c1oc1ccccc12 | 0.13 | 8 | -5 | 4
O=[N+]([O-])c1ccc(Cl)c(/C=N/N2CCN(C3c4ccccc4-c4ccccc43)CC2)c1 | -0.4 | 2 | 2 | 12
CCOC(=O)N1CCC(NC(=O)c2cc(C(=O)NCc3cccc(Cl)c3)ccc2CO)CC1 | 2.3 | -7 | 7 | 39*
NC(=O)Nc1ccc(F)cc1 | 1.5 | -2 | 1 | 70*
O=C(CN1C(=O)c2ccccc2S1(=O)=O)Nc1ccc(S(=O)(=O)N2CCCCC2)cc1 | -0.17 | -83 | 83* | 6

Screens: PubChem BioAssay, several laboratories
